MazF activator: MazEF (E. coli) toxin RNase activation; P0AE70; FAM/BHQ RNA-DNA oligo cleavage fluorescence, 5 h; activation, % at 20 µM; 350,000 compounds, 0.32% hits; in the data active = activation above about 50%
Target sequence (P0AE70 whole entry, looked up): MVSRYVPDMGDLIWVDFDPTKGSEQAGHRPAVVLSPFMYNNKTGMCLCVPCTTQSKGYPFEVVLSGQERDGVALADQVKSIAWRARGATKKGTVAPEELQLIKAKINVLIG
Anthrax LF prot: anthrax lethal factor protease inhibition; P15917; multiplex microsphere protease cleavage assay, LF; inhibition, % at 10 µM; 360,000 compounds, 0.12% hits; AID 588501
Autofluor counter: counter-screen for toxin protease inhibitors: compound fluorescence; fluorescence intensity (no concentration beside the values); compound autofluorescence counterscreen, microsphere flow cytometry; stronger effect = higher value; AID 624483; 360,000 compounds, 3.1% hits; in the data active = fluorescence intensity above about 16000; inconclusive = no clear call, values can overlap the other calls
BoNT F protease: blocks Botulinum neurotoxin F light chain protease; 360,000 compounds, 0.22% hits; AID 588497; inhibition, % at 10 µM; Multiplex microsphere protease cleavage assay, flow cytometry; in the data active = inhibition above about 35%, passing the limit was not always enough; inconclusive = no clear call, values can overlap the other calls
BoNT A protease: blocks Botulinum neurotoxin A light chain protease; multiplex microsphere protease substrate cleavage, flow cytometry; inhibition, % at 10 µM; 360,000 compounds, 0.17% hits; AID 588499
Each line names hits and unclear results; the compound was inactive in the other large screens. The list is not random: actives were taken first. Their share in the collection is about 3.6%. Rule as the data show it, unless noted: active = inhibition above about 30%; inconclusive = no clear call, values can overlap the other calls; inactive = below that.

COC(=O)C1OCOC2C(C(=O)OC)OCOC12 (centres undefined)	none
COc1ccc(CNC(=O)CN2C(=O)C3CCCN3c3ncc(Cl)cc32)cc1 (centres undefined)	Autofluor counter 21975, BoNT A protease inconclusive
CCCCNC(=O)C1(C)CCCCN1C(=O)c1ccc(C#N)cc1 (centres undefined)	none (no result: MazF activator)
C(=N\NC1=Nc2cccc3cccc1c23)/c1ccccn1	none
CC(C)C[C@@]12C(=O)N(c3cccc(F)c3)C(=O)N1[C@H](c1ccc(F)cc1)[C@@H]1C(=O)N(C3CCCCC3)C(=O)[C@@H]12	none
Cc1cc(Cl)c(S(=O)(=O)Nc2ccc3c(c2)OCO3)cc1OCC(N)=O	none
CCc1ccccc1N1C(=O)c2cccc3c(N4CCOCC4)c([N+](=O)[O-])cc(c23)C1=O	Autofluor counter 24654
O=C(NNC(=O)c1ccc(S(=O)(=O)N2CCOCC2)cc1)c1ccccc1	BoNT F protease 45
COc1ccccc1-n1cnnc1SCC(=O)c1cc(C)n(Cc2cccs2)c1C	Autofluor counter 17083
COC(=O)C1=C(C)Nc2nnnn2C1c1cccs1 (centres undefined)	Autofluor counter 19852
O=C(NCc1cccc(Cl)c1)c1ccc(S(=O)(=O)N2CCCCC2)cc1	none
N#Cc1cc(Cl)c(N2CCOCC2)cc1C#N	none
O=C1C2C3CC(C(Br)C3Br)C2C(=O)N1c1nccs1 (centres undefined)	none
O=C(NC(=S)Nc1ccc(O)cc1)c1ccccc1Cl	none
O=[N+]([O-])c1ccccc1OCCCN1CCOCC1	Autofluor counter 23944
CC(=O)c1c(C)cc(C)c(CSc2nnc(-c3ccco3)o2)c1C	Autofluor counter 19958
CC(C)NC(=O)c1ccc2c(c1)N(CC(=O)N1CCCC1)C(=O)C(C)(C)O2	BoNT F protease inconclusive
O=C1N/C(=N\N=C\c2cccnc2)SC1Cc1ccc(SC(F)F)cc1 (centres undefined)	none (no result: Anthrax LF prot, Autofluor counter, BoNT F protease, BoNT A protease)
C#CCOC(=O)c1csc2nnsc12	Autofluor counter 21747, BoNT A protease inconclusive
CCCNC(=O)c1cc(OC)c(OC)cc1[N+](=O)[O-]	Autofluor counter 24245, BoNT A protease inconclusive
CC1(NC(=O)COc2ccccc2-c2ccccc2)CCS(=O)(=O)C1 (centres undefined)	Autofluor counter 16681
COC(=O)CSc1nc(C)c(C(C)=O)cc1C#N	Autofluor counter 20891, BoNT A protease inconclusive
CCOC(=O)Cn1nnnc1CN(Cc1cccs1)Cc1cc2cc(C)cc(C)c2[nH]c1=O	Autofluor counter 23938
CCC(C)(C(=O)NC1CCCCC1)N(CC1CCCO1)C(=O)c1ccccn1 (centres undefined)	Autofluor counter 25517
CC(C)=CCc1cc(-c2oc3cc(O)cc(O)c3c(=O)c2O)ccc1O	MazF activator 57.4
CC(=N)C1=C(O)CC(c2ccccc2)CC1=O (centres undefined)	none
COc1ccc(C(=O)C2CCCN(Cc3c(O)cccc3OC)C2)cc1OC (centres undefined)	BoNT F protease 36.9
COc1ccc(CC(=O)NCc2ccccc2)cc1S(=O)(=O)N1CCOCC1	none
CCCN1CCN(C(c2cc3cc(OCC)ccc3[nH]c2=O)c2nnnn2C2CCCCC2)CC1 (centres undefined)	Autofluor counter 22710, BoNT A protease inconclusive
Cc1ccc(NC(=O)c2cc(C)on2)cc1	Autofluor counter 20978
CN1C(=O)C(Cc2nc3ccccc3c(=O)n2-c2ccccc2)c2ccccc21 (centres undefined)	Autofluor counter 19805, BoNT A protease inconclusive
C[C@H](CO)N1C[C@H](C)[C@@H](CN(C)Cc2ccc(C(=O)O)cc2)OCc2cnnn2CCCC1=O	none
CCCOc1cccc(C2C(C(=O)c3ccco3)=C(O)C(=O)N2c2nnc(C)s2)c1 (centres undefined)	none
Cc1c2cc(O)c(=O)cc-2oc2cc(O)c(O)cc12	MazF activator 410, Autofluor counter 17336
CCOC(=O)C1(C)CCCCCN1C(=O)c1ccc(SC(F)(F)F)cc1 (centres undefined)	none (no result: MazF activator)
COc1cc(NC(=O)CSc2nnc3n2C(C)(C)Cc2ccccc2-3)cc(OC)c1	Autofluor counter 16774
Clc1ccccc1OCCn1ccnc1	Autofluor counter 20725
CCOc1ccc(S(=O)(=O)n2cc(-c3ccc(F)cc3)c(N)n2)cc1	Autofluor counter 23064
Cc1ccc(CNC(=O)c2ccccc2N)cc1	Autofluor counter 19203
Cc1cc(NS(=O)(=O)c2ccc(NC(=O)Nc3ccc4c(c3)OCO4)cc2)no1	Autofluor counter 16204, BoNT A protease inconclusive
CCOC(=O)CCc1c(C)c(C#N)c2nc3ccccc3n2c1-n1ccnc1	none
CS(=O)(=O)N(Cc1ccccc1)c1ccc(C(=O)NCc2ccccc2)cc1	Autofluor counter 22531
COc1cc([N+](=O)[O-])ccc1NC(=O)COC(=O)c1ccc(NC(N)=O)cc1	none
COc1ccc(-c2nc3ccccc3[nH]2)cc1	none
COC(=O)c1ccc(OCC(=O)NC2CCCCCCC2)cc1	none
CCOC(=O)N1CCN(C(=O)c2ccccc2N(C)S(C)(=O)=O)CC1	Autofluor counter 16798
COC(=O)c1cc(-c2ccc(Br)cc2)on1	none
Nc1cc(C(=O)OCC(=O)NNC(=O)c2cccs2)ccc1Cl	none
COc1cccc2cc(-c3nc(-c4cccs4)cs3)c(=O)oc12	MazF activator 99
COC(=O)CNC(=O)/C=C/c1ccc(OC)cc1	Autofluor counter 19785
Cn1cc(-c2ccc(C(=O)Nc3cccc(Oc4ccccc4)c3)c3occc23)cn1	none (no result: MazF activator)
COc1cccc(C2NC(=O)NC(C)=C2C(=O)Nc2cccc(C)c2C)c1 (centres undefined)	none
COc1ccc(NCc2nnc(SCC(=O)Nc3nc(-c4ccccc4)cs3)n2-c2ccccc2)cc1	none
O=C(NCCCN1CCCC1)c1ccc(CS(=O)(=O)c2ccc(Br)cc2)o1	none
CCC(=NCCCN(CC)CC)c1c(O)n(C2CCCCC2)c(=O)[nH]c1=O	Autofluor counter 25763
COc1ccc(/C=N/n2c(C)nc3sc(C)c(C)c3c2=O)cc1	Anthrax LF prot inconclusive, BoNT F protease 38
O=C(Nc1sc2c(c1C(=O)O)CCCC2)c1cccs1	Autofluor counter 24122
COc1ccc(CC(=O)Nc2c3c(nn2-c2cccc(C)c2C)CS(=O)(=O)C3)cc1	Autofluor counter 22126
Cc1cccc(NC(=O)CSc2nnc(Cn3nnc(-c4ccccc4)n3)n2-c2ccccc2)c1	Autofluor counter 23099
Cc1ccccc1-c1nc(CN2CCC(C(=O)NCC3CCCO3)CC2)c(C)o1 (centres undefined)	Autofluor counter 25315
COc1cc(CCC(=O)N2CCN(S(=O)(=O)c3ccc(C)cc3)CC2)cc(OC)c1OC	none
COc1ccc(C2=NOC(C(=O)NCCN3CCOCC3)C2)cc1 (centres undefined)	Autofluor counter 21268
Cc1nn(C)c(C(=O)N2CCc3ccccc32)c1Cl	Autofluor counter 21851, BoNT A protease inconclusive
CCOC(=O)c1c(C)c(C(=O)NCc2cccs2)c(C)n1C	Autofluor counter 17882
O=C(CSc1nc(=O)n2ccccc2n1)NCc1ccccc1Cl	none
Cc1ccccc1-c1noc(N)c1C#N	Autofluor counter 23456

Screening data deposited in PubChem BioAssay by several laboratories.
